TDP1 cell noCPT – qHTS for Inhibitors of human tyrosyl-DNA phosphodiesterase 1 (TDP1): qHTS in cells in absence of CPT | DT40 Tdp1-/- hTDP1 cells, no CPT, ATP luminescence, 48 h | Potency, µM (top dose mostly 46.2 µM), usual class: inhibitors | actives 15% (n = 420,000); also: nearly all actives have a fitted effect of over 55% in size
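Chicken DT40 Tdp1-/- cells stably complemented with human TDP1 were seeded at 400 cells/well with DMSO in place of 20 nM camptothecin. After compound pinning, cells grew at least 48 hr at 37 °C; viability read by CellTiter-Glo luminescence.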
ELG1 repair inh – blocks ELG1-dependent DNA repair in HEK293T cells; actives 2.3% (n = 330,000); AID 504467; HEK293T ELG1-luciferase reporter, luminescence, 16 h; DNA damage induced by 5-fluorouridine; Potency, µM (highest dose often 46.1 µM), actives largely listed as inhibitors; also: nearly all actives have a fitted effect of over 55% in size
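DMSO vehicle served as the neutral condition. Each well held 2,000 cells given 5-fluorouridine plus compound; after 16 hr at 37 °C/5% CO2, ONE-Glo was added and luciferase measured 30 min later.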
IL1B secr inh – blocks inflammasome-driven IL-1 beta release; THP-1 LPS/ATP IL-1B secretion, AlphaLISA, 16 h; hits give low values; activity change, % at 57.5 µM; actives 4.7% (n = 360,000); AID 743279; in the data active = activity change below about -50%; inconclusive = mostly about -30% to -49%
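Secreted IL-1B measured by AlphaLISA bead assay after 16 h compound exposure of THP-1 cells; compounds (final up to 57.5 uM) added 1 h before LPS (250 ng/mL) and ATP (1.25 mM) stimulation; lower signal means less secretion.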
HT1080-NT tox – kills 2HG-producing HT-1080-NT fibrosarcoma cells; HT-1080-NT fibrosarcoma viability, CellTiter-Glo ATP luminescence, 48 h; Potency, µM (titrated, usually from 46.1 µM), actives largely listed as cytotoxic; actives 1.6% (n = 360,000);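 also: NT is the 2HG producing partner of a matched IDH1 knockdown line; nearly all actives have a fitted effect of over 55% in size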
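Luminescent CellTiter-Glo readout after 48 hours of compound exposure at 37 degrees C defined viability of HT-1080-NT cells. Activity was normalized to DMSO wells and cell-free media wells; concentration-response curves were fitted and assigned curve classes.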
DT40 TDP1 CPT – DT40-hTDP1 cell growth loss with CPT; chicken DT40 Tdp1-/-;hTDP1 cells + 20 nM CPT, ATP luminescence, 48 h; Potency, µM (series often up to 46.2 µM), usual class: inhibitors; AID 686979; actives 12% (n = 420,000); also: nearly all actives have a fitted effect of over 55% in size
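Cell growth measured by CellTiter-Glo luminescence after a minimum 48 h, 37 C compound exposure with 20 nM CPT in Tdp1-knockout DT40 cells stably expressing hTDP1, seeded 400/well; qHTS titration format.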
HT1080 IDH1KD tx – HT-1080 IDH1 knockdown cell toxicity (counter line) | HT-1080 IDH1 knockdown viability, ATP luminescence, 48 h | Potency, µM (series often up to 46.1 µM), usual class: cytotoxic | actives 2% (n = 360,000) | AID 686971
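Using the IDH1-knockdown HT-1080 line run in the same batch and compound series as the NT line, viability after 48 h at 37 °C was determined by CellTiter-Glo luminescence and expressed as % activity.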
Hits are given with their value; - = inactive; ? = inconclusive; . = not tested or not shown; ! = not confirmed by another sample; [ ] = another dose, or the depositor's remark. In the library only some 19% were active in any assay of this set; here they are far more common. Unless noted, calls follow the shape of the dose curve; as a rule, active = well fitted curve in the direction sought with a large enough effect; inconclusive = small, poorly fitted or top-dose-only effect, or another doubt; inactive = no such curve, though single readings can be large; an effect the other way counts as inactive or inconclusive.

SMILES	TDP1 cell noCPT	ELG1 repair inh	IL1B secr inh	HT1080-NT tox	DT40 TDP1 CPT	HT1080 IDH1KD tx
Cc1cc(NC(=O)c2ccccc2-c2ccccc2)ccc1Br	?	-	?	?	?	?
CNc1c(-n2cc(C(=O)OC)c(C(=O)OC)c2C(=O)OC)c(=O)n(C)c(=O)n1C	-	-	-	-	-	-
COc1ccccc1C(CNC(=O)C(CCSC)NC(=O)c1ccccc1Cl)N1CCCC1 (stereo not given)	-	.	-	-	?	-
S=C(NCCc1ccccc1)N/N=C/c1cccs1	?	.	-	-	?	-
COc1ccc(CCNC(=O)C2CCN(Cc3nc(-c4ccc(Cl)cc4)oc3C)CC2)cc1OC	?	.	-	-	-	-
Cc1ccccc1NC(=O)COC(=O)c1ccc(S(C)(=O)=O)c([N+](=O)[O-])c1	3.98µM	?	-95.8	?	2.51µM	10.3µM
Clc1nc(NCCc2ccccc2)c2cn[nH]c2n1	-	.	?	-	-	-
CCc1nnc(SCC(=O)Nc2ccccc2Cl)nc1CC	?	-	-	-	16µM!	-
CC1(C)C2CCC1(C)C(SC(=N)N)C2 (stereo not given)	?	.	-82	-	21µM	-
O=C(Nc1cccc(S(=O)(=O)N2CCOCC2)c1)C1CCN(S(=O)(=O)c2ccccc2)CC1	-	-	-	-	?	-
Cc1cccc(-c2nc3c(cnn3-c3ccccc3)c(=O)n2-c2ccc(Br)cc2)c1	18.4µM	.	.	.	?	.
COc1ccc2ccccc2c1C(=O)/C=C\c1ccoc1	?	-	-56	-	?	-
CCOc1ccc(CN=C(N)N=C(N)N)cc1Cl	5.8µM	-	-	-	11.6µM	-
Cc1cc(=O)oc2cc(OC(=O)C3CCN(C(=O)c4ccc(F)cc4)CC3)ccc12	-	-	-	-	-	-
CC(C)c1ccc(S(=O)(=O)/N=C2/C=C(Sc3ncn[nH]3)C(=O)c3ccccc32)cc1	3.26µM	6.51µM	-100.1	2.91µM	2.59µM	4.61µM
COc1ccc(-n2nc3c(c2NC(=O)C(=O)N2CCN(C)CC2)CSC3)cc1	-	.	.	.	-	.
O=C(COC(=O)c1ccc(S(=O)(=O)N2CCCC2)cc1)NCc1ccc(Cl)cc1	?	-	-	-	-	-
CCn1c(O)c(/C=N/N=C2CCCC2)c2ccc(C3=NNC(=O)CC3)cc21	-	-	-	-	?	-
O[C@H]1CN(CC2CCCCC2)[C@@H](c2ccccc2)C[C@@H]1n1cc(C2CC2)nn1	?	.	-	-	-	-
Nc1nc(N)c2ncn(C3C=CC(CO)C3)c2n1 (stereo not given)	9.2µM	.	-	-	6.5µM	-
CCCCCc1ccc(-c2cn(CCCOCc3ccccc3)nn2)cc1	22.4µM	-	-	-	?	-
CCCCOc1cccc(C(=O)N(Cc2ccc(Br)o2)C2CCS(=O)(=O)C2)c1 (stereo not given)	16µM	.	.	.	18µM	.
CCN(CC)S(=O)(=O)c1ccc(C(=O)Nc2ccc(Cc3ccncc3)cc2)cc1	14.6µM	?	-83.4	-	16.4µM	-
CC(=O)Nc1cccc(-c2ccnc3c2CC(C)(C(=O)Nc2ccc(Cl)c(C(F)(F)F)c2)O3)c1 (stereo not given)	13µM	.	-67	?	10µM	23µM
CCC(C)Sc1nnc(NC(=O)c2ccco2)s1 (stereo not given)	-	.	-	-	-	-
SMILES	TDP1 cell noCPT	ELG1 repair inh	IL1B secr inh	HT1080-NT tox	DT40 TDP1 CPT	HT1080 IDH1KD tx
CCOc1cc2c(cc1OCC)CN(CC(=O)Nc1ccccc1C(=O)NC1CC1)CC2	-	-	-	-[9.24 µM]	?	-
CCCn1c2ccccc2c2nnc(SCC(=O)Nc3ncccn3)nc21	?	?	-	-	26µM	-
Cc1ccc(CSCC(=O)NCc2ccc(F)cc2)cc1	-	-	-	-	-	-
OC1c2c(F)cccc2N=C2CCCCCN21 (stereo not given)	?	.	-	-	?	-
O=C(CSc1nc(-c2ccccc2)cn1-c1ccccc1F)Nc1ccc(F)cc1	?	.	.	.	18µM	.
CC(C)(C)[C@H](N)C(=O)N[C@H]1CCC2C3CC=C4C[C@@H](O)CC[C@]4(C)C3CC[C@@]21C (stereo not given in full)	3.66µM	?	-102.2	?	4.61µM	?
O=C(COc1ccc(Cl)cc1)Nc1ccc(N2CCN(C(=O)c3ccco3)CC2)cc1	13µM	-	?	?	10µM	-
CCOc1ccc(CCNCc2c(C(=O)O)n(Cc3ccc(C)cc3)c3cc(OC)ccc23)cc1	18.4µM	.	.	.	?	.
CCCN(CCC)C(=O)/C=C/c1cccc([N+](=O)[O-])c1	?	-	-	-	?	-
OC1c2cc(Br)ccc2N=C2CCCCCN21 (stereo not given)	16.4µM	.	-	-	?	-
CCC/C(C#Cc1ccc(N(C)C)cc1)=C1/c2ccccc2C(=O)N1c1ccccc1	16µM	?	-	-	15µM	-
Cc1cc(Nc2cccc(F)c2)n2nc(-c3ccco3)nc2n1	?	.	.	.	18µM	.
COc1ccc(S(=O)(=O)N2CCOC23CCN(S(=O)(=O)c2cc(C)ccc2C)CC3)cc1	?	-	-	-	21µM	-
CC(O)(c1cccnc1)c1nc(/C=C/c2ccccc2)cs1 (stereo not given)	21µM	.	-	-	?	-
CC(C)C(=O)Nc1cc(C(F)(F)F)ccc1-n1ccnc1	-	-	-	-	-	-
O=C(N/N=C/c1ccc([N+](=O)[O-])cc1)c1cccs1	-	?	?	-	?	-
Cc1cc(Nc2cccc(Cl)c2)nc(N2CCOCC2)n1	?	?	-	-	15µM	-
CCCC[C@@H]1CNCCN1CCc1cccc2ccccc12	18.4µM	-	?	-	23.1µM	-
O=C1c2ccccc2C(c2nnnn2-c2ccc3c(c2)OCCO3)N1Cc1cccnc1 (stereo not given)	?	.	-	-	-	-
Cc1ccccc1SCC(=O)Nc1cc(S(=O)(=O)N2CCOCC2)ccc1N1CCOCC1	?	?	-	-	16µM	-
COc1ccccc1Cc1c(-c2cccc(Cl)c2)nc2ccc(Cl)cn12	18µM	.	-	?	23µM	?
Cc1nc([N+](=O)[O-])c(Sc2nc3ccc([N+](=O)[O-])cc3[nH]2)n1Cc1ccccc1	8.2µM	-	-76	-	9.2µM	-
CC(CCc1ccccc1)NC(=O)C1CCC1 (stereo not given)	-	.	-	-	-	-
CC(=O)NC1C(=O)N=C(SC(C)C(=O)Nc2cccc(Cl)c2)NC1=O (stereo not given)	-	-	-	-	-	-
CCc1ccc(CC2S/C(=C(\C#N)C(C)=O)NC2=O)cc1 (stereo not given)	2.3µM	-	-	-	1.6µM	?
NC(=S)Cc1ccc(Cl)cc1Cl	-	-	-	-	-	-
COc1ccc(Nc2cc(C)nc3ccc(OC)cc23)cc1	?	-	-101	?	-	?
COC(=O)c1ccc(N2CCN(C)CC2)c(NC(=O)c2cc3ccccc3o2)c1	23µM	-	-	-	21µM	-

Compound activity (PubChem)
